Data on 15 compounds can be found in ChEMBL document CHEMBL1157539, “Thousands of chemical starting points for antimalarial lead identification” (Nature, 2010).

Each structure is given as a SMILES string.

The test concerns Plasmodium falciparum. The test is described as follows: GSK_TCMDC: Inhibition of Plasmodium falciparum 3D7 in whole red blood cells, using parasite LDH activity as an index of growth. Test compounds present at 2uM. In kind it is functional.
Consider `O=C(Nc1ccc(-c2cccc(-c3nc4cc(F)ccc4[nH]3)c2)cc1)Nc1ccc(Cl)c(Cl)c1`, for which the Inhibition was 99%.
The value for `Cc1cc(N(C)C)nc(Nc2ccc(NC(=O)C3CCCCC3)cc2)n1` was 100%; that for `OC(CNCc1ccccc1OCc1ccccc1)c1cccc(I)c1` (stereo not given) was 100%.
With `CN(C)CCNC(=O)NC1CN(c2ncnc3cc(-c4ccccc4)sc23)C1.O=C(O)C(F)(F)F` the figure was 100%; with `Br.CCn1c2c(c(=N)c3ccccc31)CCC2`, 83%; with `CCOc1c(CNCCCCCCNCc2ccc3ccccc3c2OCC)ccc2ccccc12.CS(=O)(=O)O`, 99%.
With `Cc1ccc(CNC(=O)[C@H](CC(C)C)Nc2cc(C)nc(NCC3CCCCC3)n2)cc1.O=C(O)C(F)(F)F` the figure was 96%.
On to `c1nc2nc3c(c(Nc4ccc5c(c4)CCC5)n2n1)CCC3`, for which the Inhibition came out at 87%.
With `CCOc1ccc(C2CCN(CCCCNC(=O)c3ccc(NC(=O)c4ccc(Cl)cc4)cc3)CC2)c(Cl)c1` the figure was 100%; with `Cc1cc(NC(=O)c2cc(S(=O)(=O)N3CCCCC3)ccc2C)no1`, 95%.
With `CN(C)C1CCN(CC#Cc2cc3ncnc(Nc4ccc(OCc5cccc(F)c5)c(Cl)c4)c3s2)CC1` the figure was 85%.
With `CCN(CCCN1CCCCC1)c1cc(C)nc(Nc2ccc(F)c(C(F)(F)F)c2)n1.O=C(O)C(F)(F)F` the figure was 100%; with `CCc1cccc2c(C#N)cn(CC(=O)NCCc3ccccc3)c12`, 95%.
Regarding `O=C(NC1CCCCN(Cc2ccccc2O)C1)c1cc(F)cc(F)c1.O=C(O)C(F)(F)F` (stereo not given), the Inhibition was 89%.
With `O=C(Cc1cccc(Cl)c1)Nc1cccc(-c2c[nH]c3nc(Nc4ccccc4)ncc23)c1.O=C(O)C(F)(F)F` the figure was 99%.

As usually defined, the Inhibition is the drop in the measured response relative to a control, in per cent. A low value points to little suppression.
